Data: the supplement of paper PMC10849652
Targets with a hit are over-represented here; the source holds about 7,900 in all. About 0.6% of all pairs of compound and target were hits. Values without a mark were called inactive.

What was measured:
Assay in all cases: log2 fold change, soluble protein after heating vs DMSO (PISA); higher = thermal stabilisation; K562 cells, 10 uM, 30 min; active = over 0.2 and 3.5 SD of the protein, either way, in both replicates (recomputed)
[1] = compound: CS(=O)(=O)c1ccc(-c2cnc(N)c(C(=O)Nc3ccccc3)n2)cc1
Outline: (§1)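 Soluble protein was defined as the supernatant after 21,000xg for 90 min. It came from K562 cells at 2×10^6 cells/mL given 10 μM compound for 30 min, heated in aliquots for 3 min across 48°C-58°C, pooled, and extracted in PBS with 0.5% NP-40 at 4°C, and was quantified by TMTpro 16plex LC-MS/MS with equalised channel sums. Thermal stability against control samples, from duplicates, is reported as log2 fold change.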

crizotinib = compound: C[C@@H](Oc1cc(-c2cnn(C3CCNCC3)c2)cnc1N)c1c(Cl)ccc(F)c1Cl [crizotinib]
Outline: as §1

[2] = compound: C[C@@H]1COCCN1C2=NC(=NC(=C2)C3(CC3)S(=O)(=O)C)C4=C5C=CNC5=CC=C4
Outline: as §1

[3] = compound: C[C@H](C1=CC=C(C=C1)C(=O)NC2=C3C=CNC3=NC=C2)N
Outline: as §1

duvelisib = compound: C[C@H](Nc1ncnc2nc[nH]c12)c1cc2cccc(Cl)c2c(=O)n1-c1ccccc1 [duvelisib]
Outline: as §1

gandotinib = compound: Cc1cc(Nc2cc(CN3CCOCC3)c3nc(C)c(Cc4ccc(Cl)cc4F)n3n2)n[nH]1 [gandotinib]
Outline: as §1

tozasertib = compound: Cc1cc(Nc2cc(N3CCN(C)CC3)nc(Sc3ccc(NC(=O)C4CC4)cc3)n2)n[nH]1 [tozasertib]
Outline: as §1

[4] = compound: Cc1cc(SCc2sc(-c3ccc(C(F)(F)F)cc3)nc2C)ccc1OCC(=O)O
Outline: as §1

doramapimod = compound: Cc1ccc(-n2nc(C(C)(C)C)cc2NC(=O)Nc2ccc(OCCN3CCOCC3)c3ccccc23)cc1 [doramapimod]
Outline: as §1

ispinesib = compound: Cc1ccc(C(=O)N(CCCN)[C@@H](c2nc3cc(Cl)ccc3c(=O)n2Cc2ccccc2)C(C)C)cc1 [ispinesib]
Outline: as §1

Chain of UniProt P25685 (P25685 whole entry, looked up): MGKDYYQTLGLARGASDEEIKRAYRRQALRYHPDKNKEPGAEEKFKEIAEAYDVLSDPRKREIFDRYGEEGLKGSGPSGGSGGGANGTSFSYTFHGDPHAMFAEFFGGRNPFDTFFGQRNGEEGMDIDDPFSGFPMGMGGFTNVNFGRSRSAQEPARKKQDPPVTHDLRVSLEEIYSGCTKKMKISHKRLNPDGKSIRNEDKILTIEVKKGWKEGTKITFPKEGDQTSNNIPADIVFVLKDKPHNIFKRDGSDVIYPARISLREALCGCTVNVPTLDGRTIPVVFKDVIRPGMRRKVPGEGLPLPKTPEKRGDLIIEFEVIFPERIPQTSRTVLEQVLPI
Chain of UniProt Q96DT5 (Q96DT5 whole entry, looked up): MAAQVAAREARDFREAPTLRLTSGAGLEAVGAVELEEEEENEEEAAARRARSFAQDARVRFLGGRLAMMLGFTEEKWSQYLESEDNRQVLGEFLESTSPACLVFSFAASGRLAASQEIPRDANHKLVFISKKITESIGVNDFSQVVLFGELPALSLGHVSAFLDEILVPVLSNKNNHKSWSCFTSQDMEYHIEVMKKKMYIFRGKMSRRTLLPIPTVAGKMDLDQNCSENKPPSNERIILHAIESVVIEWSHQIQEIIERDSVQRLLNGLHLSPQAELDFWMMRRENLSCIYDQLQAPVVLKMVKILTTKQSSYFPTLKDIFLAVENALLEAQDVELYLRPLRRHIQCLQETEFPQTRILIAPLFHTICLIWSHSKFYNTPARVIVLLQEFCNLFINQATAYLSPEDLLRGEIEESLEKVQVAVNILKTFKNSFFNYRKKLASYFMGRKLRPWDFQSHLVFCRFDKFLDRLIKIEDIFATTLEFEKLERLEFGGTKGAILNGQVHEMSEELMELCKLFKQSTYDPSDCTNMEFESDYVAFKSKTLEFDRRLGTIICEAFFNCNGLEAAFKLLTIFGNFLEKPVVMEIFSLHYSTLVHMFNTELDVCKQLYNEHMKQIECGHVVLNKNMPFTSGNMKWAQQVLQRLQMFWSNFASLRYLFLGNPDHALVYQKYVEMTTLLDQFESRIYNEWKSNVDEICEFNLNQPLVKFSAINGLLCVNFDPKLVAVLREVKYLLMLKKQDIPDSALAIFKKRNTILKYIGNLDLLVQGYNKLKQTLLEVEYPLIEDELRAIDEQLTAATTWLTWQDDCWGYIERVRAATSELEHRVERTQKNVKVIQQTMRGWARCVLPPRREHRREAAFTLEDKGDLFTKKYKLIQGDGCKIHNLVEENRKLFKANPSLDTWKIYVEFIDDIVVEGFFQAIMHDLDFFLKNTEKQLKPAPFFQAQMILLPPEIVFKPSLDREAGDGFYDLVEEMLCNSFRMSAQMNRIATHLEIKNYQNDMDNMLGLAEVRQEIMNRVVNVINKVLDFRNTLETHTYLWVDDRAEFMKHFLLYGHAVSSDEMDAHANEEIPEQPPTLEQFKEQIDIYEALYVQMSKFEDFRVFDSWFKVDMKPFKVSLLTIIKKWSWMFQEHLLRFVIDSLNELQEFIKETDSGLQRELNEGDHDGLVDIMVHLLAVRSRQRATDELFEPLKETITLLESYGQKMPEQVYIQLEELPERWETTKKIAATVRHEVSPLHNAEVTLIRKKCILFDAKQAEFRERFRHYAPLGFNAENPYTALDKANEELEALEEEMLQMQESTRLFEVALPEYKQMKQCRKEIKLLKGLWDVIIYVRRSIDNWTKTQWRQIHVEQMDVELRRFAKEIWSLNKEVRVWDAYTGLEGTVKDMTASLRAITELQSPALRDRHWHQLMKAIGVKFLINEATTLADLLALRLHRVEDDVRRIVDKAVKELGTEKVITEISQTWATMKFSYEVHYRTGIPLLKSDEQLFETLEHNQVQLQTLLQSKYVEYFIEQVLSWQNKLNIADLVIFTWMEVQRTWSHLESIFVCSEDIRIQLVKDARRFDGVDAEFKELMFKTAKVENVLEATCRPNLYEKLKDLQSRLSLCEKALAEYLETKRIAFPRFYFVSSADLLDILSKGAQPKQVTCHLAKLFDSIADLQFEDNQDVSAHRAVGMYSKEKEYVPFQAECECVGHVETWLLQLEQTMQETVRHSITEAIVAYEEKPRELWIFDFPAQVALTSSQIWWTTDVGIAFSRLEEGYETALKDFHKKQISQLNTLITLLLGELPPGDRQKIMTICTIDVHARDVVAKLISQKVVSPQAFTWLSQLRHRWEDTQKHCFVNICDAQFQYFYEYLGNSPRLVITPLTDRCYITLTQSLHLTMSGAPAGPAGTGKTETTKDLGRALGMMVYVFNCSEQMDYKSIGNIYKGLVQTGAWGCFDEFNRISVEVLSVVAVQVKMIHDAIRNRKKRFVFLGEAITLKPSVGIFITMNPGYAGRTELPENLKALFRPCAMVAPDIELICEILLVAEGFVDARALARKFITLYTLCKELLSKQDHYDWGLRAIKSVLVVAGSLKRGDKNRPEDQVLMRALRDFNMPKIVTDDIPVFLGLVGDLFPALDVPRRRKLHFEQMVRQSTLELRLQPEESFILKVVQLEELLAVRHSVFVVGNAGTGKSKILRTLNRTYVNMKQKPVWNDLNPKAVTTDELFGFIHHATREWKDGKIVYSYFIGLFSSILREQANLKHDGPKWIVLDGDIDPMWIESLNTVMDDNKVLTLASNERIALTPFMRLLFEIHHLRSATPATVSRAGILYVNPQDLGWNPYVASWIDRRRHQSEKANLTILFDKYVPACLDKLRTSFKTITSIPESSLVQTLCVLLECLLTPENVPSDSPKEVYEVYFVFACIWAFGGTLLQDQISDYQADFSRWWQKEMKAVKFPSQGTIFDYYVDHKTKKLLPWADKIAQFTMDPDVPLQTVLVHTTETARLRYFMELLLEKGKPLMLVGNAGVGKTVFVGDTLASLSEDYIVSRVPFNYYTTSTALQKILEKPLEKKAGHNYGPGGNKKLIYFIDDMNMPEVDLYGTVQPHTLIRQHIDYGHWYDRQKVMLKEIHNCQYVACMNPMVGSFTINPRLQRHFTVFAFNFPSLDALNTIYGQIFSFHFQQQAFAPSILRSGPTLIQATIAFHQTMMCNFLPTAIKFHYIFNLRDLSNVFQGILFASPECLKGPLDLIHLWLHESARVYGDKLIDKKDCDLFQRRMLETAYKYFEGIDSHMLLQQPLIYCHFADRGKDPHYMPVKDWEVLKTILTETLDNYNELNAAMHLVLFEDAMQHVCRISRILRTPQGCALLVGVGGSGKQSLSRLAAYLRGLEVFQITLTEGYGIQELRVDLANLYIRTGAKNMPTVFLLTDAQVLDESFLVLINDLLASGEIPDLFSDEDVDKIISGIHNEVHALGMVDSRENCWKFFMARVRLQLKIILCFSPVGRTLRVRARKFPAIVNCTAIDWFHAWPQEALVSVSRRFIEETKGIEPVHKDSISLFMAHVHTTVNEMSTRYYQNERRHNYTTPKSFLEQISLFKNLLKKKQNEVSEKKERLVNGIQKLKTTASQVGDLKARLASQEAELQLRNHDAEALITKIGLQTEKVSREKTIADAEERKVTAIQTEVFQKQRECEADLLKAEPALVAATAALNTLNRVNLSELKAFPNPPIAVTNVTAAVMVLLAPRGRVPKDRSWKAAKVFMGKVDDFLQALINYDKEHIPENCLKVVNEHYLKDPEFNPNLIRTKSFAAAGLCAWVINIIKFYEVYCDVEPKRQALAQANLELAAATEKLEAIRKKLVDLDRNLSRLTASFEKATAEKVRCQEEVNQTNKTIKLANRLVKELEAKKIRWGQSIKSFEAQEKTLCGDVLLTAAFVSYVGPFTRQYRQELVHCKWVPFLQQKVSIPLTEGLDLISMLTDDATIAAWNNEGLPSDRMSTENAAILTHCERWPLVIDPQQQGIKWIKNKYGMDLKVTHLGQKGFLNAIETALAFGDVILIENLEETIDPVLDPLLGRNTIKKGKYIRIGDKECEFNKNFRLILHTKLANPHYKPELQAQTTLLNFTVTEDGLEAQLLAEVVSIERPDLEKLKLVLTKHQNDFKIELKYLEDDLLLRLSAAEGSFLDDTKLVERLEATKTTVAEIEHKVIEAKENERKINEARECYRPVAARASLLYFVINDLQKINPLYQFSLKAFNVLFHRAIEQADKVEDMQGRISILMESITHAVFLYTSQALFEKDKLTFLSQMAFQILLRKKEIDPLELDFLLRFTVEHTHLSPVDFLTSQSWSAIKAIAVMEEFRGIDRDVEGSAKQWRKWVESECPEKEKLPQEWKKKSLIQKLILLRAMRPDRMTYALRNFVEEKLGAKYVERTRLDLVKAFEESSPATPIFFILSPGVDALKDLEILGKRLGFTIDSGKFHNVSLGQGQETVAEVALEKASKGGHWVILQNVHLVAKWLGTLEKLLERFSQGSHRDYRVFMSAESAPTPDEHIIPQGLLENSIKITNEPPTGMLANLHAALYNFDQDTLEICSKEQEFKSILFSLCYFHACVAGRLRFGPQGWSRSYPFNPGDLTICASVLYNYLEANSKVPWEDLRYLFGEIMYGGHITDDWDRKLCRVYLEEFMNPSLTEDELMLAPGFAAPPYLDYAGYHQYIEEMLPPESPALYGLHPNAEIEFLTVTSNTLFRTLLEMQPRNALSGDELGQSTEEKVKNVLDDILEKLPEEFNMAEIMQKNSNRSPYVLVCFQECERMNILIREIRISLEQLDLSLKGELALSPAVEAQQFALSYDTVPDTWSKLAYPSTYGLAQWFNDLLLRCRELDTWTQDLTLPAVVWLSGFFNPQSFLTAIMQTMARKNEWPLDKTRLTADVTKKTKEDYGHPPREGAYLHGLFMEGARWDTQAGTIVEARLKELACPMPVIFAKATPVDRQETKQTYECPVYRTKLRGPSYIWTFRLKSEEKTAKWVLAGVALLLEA
Chain of UniProt Q8N5C7 (Q8N5C7 whole entry, looked up): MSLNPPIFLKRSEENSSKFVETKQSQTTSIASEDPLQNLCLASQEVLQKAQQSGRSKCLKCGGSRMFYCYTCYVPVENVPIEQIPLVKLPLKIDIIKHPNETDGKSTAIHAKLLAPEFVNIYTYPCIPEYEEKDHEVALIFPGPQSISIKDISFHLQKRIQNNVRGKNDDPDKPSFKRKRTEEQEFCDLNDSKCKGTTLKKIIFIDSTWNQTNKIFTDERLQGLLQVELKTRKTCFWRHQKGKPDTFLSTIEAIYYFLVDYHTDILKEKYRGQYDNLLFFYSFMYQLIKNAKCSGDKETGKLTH

Target | log2 fold change [1] | log2 fold change (crizotinib) | log2 fold change [2] | log2 fold change [3] | log2 fold change (duvelisib) | log2 fold change (gandotinib) | log2 fold change (tozasertib) | log2 fold change [4] | log2 fold change (doramapimod) | log2 fold change (ispinesib)
EXOC7 (UniProt Q9UPT5) | -0.062 | -0.25 | -0.028 | 0.034 | 0.027 | -0.122 | 0.027 | 0.05 | -0.029 | -0.346 (active)
EOGT (UniProt Q5NDL2) | 0.052 | 0 | -0.054 | 0.069 | 0.045 | -0.003 | -0.05 | -0.137 | 0.068 | -0.006
CTU1 (UniProt Q7Z7A3) | 0.005 | -0.132 | 0.081 | -0.032 | -0.012 | -0.015 | -0.026 | 0.058 | -0.049 | -0.082
EDC3 (UniProt Q96F86) | 0.002 | -0.237 | -0.439 (active) | -0.014 | -0.14 | -0.023 | -0.025 | 0.066 | 0.05 | -0.121
DTNBP1 (UniProt Q96EV8) | 0.093 | 0 | 0.079 | -0.014 | -0.012 | -0.104 | -0.034 | 0.022 | -0.009 | -0.073
FAM83D (UniProt Q9H4H8) | -0.018 | -0.061 | 0.021 | 0.014 | 0.001 | -0.308 (active) | 0.025 | 0.08 | -0.009 | 0.064
F5 (UniProt P12259) | 0.081 | 0.257 | -0.064 | 0.057 | -0.036 | 0.023 | 0.004 | 0.223 | 0.019 | 0.055
DNAH11 (UniProt Q96DT5) | -0.054 | 0.071 | 0.062 | 0.695 (active) | 0.073 | 0.104 | -0.165 | -0.069 | 0.037 | -0.125
FADS1, A0A0A0MR51 | 0.096 | -0.049 | -0.019 | -0.026 | 0.016 | 0.434 (active) | -0.011 | -0.007 | 0 | -0.252 (active)
DDX46 (UniProt Q7L014) | 0.12 | 0.1 | 0.185 | -0.025 | 0.144 | -0.144 | 0.109 | 0.235 | -0.087 | 0.197
EFCAB14 (UniProt O75071) | 0.045 | -0.301 (active) | 0.083 | 0.041 | 0.006 | -0.009 | -0.097 | -0.006 | -0.01 | -0.004
DDX27 (UniProt Q96GQ7) | -0.039 | -0.037 | -0.064 | 0.37 | -0.145 | 0.073 | -0.12 | 0.071 | 0.135 | 0.004
DDOST (UniProt P39656) | 0.014 | -0.051 | -0.065 | -0.055 | -0.074 | 0.02 | 0.022 | -0.016 | 0.005 | 0.13
EIF4G1 isoform 8 (UniProt Q04637) | -0.21 | -0.314 | -0.206 | 0.109 | -0.1 | -0.032 | 0.008 | 0.149 | 0.032 | -0.324
FAF2 (UniProt Q96CS3) | 0.049 | -0.056 | 0.042 | 0.049 | 0.031 | 0.022 | 0.016 | 0.059 | 0.023 | -0.011
DFFB (UniProt O76075) | 0.018 | 0.072 | 0.012 | 0.106 | 0.037 | -0.017 | -0.123 | -0.012 | -0.021 | -0.006
DHCR7 (UniProt Q9UBM7) | -0.003 | 0.192 | -0.085 | 0.089 | -0.029 | -0.304 | -0.055 | 0.051 | 0.049 | -0.056
ESS2 (UniProt Q96DF8) | -0.081 | -0.079 | 0.016 | 0.031 | -0.069 | 0.004 | -0.029 | -0.044 | 0.02 | -0.053
DNAJB1 (UniProt P25685) | -0.004 | -0.004 | 0.084 | 0 | 0.045 | -0.041 | -0.001 | 0.059 | -0.018 | 0.019
DYNC1LI2 (UniProt O43237) | 0.025 | 0.079 | -0.283 | 0.393 | -0.049 | 0.235 | 0.018 | 0.054 | -0.121 | -0.026
EXOC1 (UniProt Q9NV70) | -0.036 | -0.336 | -0.007 | 0.174 | -0.013 | -0.179 | -0.016 | 0.067 | 0.138 | -0.472 (active)
CYP51A1 (UniProt Q16850) | 0.028 | 0.12 | -0.162 | 0.147 | -0.075 | -0.111 | -0.031 | 0 | 0.156 | 0.117
EBNA1BP2 (UniProt Q99848) | -0.013 | -0.025 | -0.236 | 0.394 | -0.138 | 0.104 | 0.191 | 0.025 | 0.282 | 0.21
CYBA (UniProt P13498) | 0.069 | -0.108 | 0.024 | -0.045 | 0.05 | -0.231 | -0.043 | 0.04 | 0.01 | -0.488 (active)
EDEM2 (UniProt Q9BV94) | 0.036 | 0.024 | -0.119 | 0.163 | -0.074 | -0.081 | -0.015 | 0.111 | 0.065 | -0.04
DTWD1 (UniProt Q8N5C7) | 0.053 | 0.067 | 0.061 | 0.014 | 0.015 | 0.098 | 0.029 | 0.012 | 0.009 | -0.001
DBR1 (UniProt Q9UK59) | -0.034 | -0.022 | 0.061 | -0.014 | -0.072 | 0.003 | -0.051 | 0.01 | 0.02 | 0.058
DAB2 (UniProt P98082) | -0.04 | -0.099 | 0.049 | -0.052 | -0.021 | -0.021 | -0.023 | 0.069 | 0.022 | -0.091
DCAF16 (UniProt Q9NXF7) | 0.058 | 0.001 | 0.176 | -0.103 | 0.054 | 0.069 | 0.079 | 0.17 | -0.005 | 0.036
DMXL1 (UniProt Q9Y485) | -0.012 | -0.092 | 0.002 | 0.048 | -0.011 | -0.013 | -0.03 | 0 | 0.047 | -0.217
